Laboratory results taken from PubChem BioAssay (NCI).
“And” between values parts separate entries of the source, which are not always exact repeats. Identical values can stand only once. This is part of a sample that, as a whole, favours compounds with a hit. Of some 83,000 tested, about 20% had one in any assay.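 Compound tested at a single concentration for 48 hours in 96-well plates; a percent growth value below 10 was scored as active.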 The source made the active and inactive calls.

How the values were obtained:
Assay in all cases: NCI-60 one-dose screen, 48 h (100 = growth as untreated, 0 = no growth, -100 = all killed)
OVCAR-5 ovarian = conditions: 10 µM unless noted
OVCAR-4 ovarian = conditions: 10 µM unless noted
SK-OV-3 ovarian = conditions: 10 µM unless noted
IGROV1 ovarian = conditions: 10 µM unless noted
OVCAR-3 ovarian = conditions: 10 µM unless noted
HS 578T breast = conditions: 10 µM unless noted
NCI/ADR-RES ovarian = conditions: 10 µM unless noted
T-47D breast = conditions: 10 µM unless noted
BT-549 breast = conditions: 10 µM unless noted
MDA-MB-435 melanoma = conditions: 10 µM unless noted
SW-620 colon = conditions: 10 µM unless noted
MCF7 breast = conditions: 10 µM
HCT-116 colon = conditions: 10 µM unless noted
HCC-2998 colon = conditions: 10 µM unless noted
KM12 colon = conditions: 10 µM unless noted

Structure (SMILES) | growth (OVCAR-5 ovarian) | growth (OVCAR-4 ovarian) | growth (SK-OV-3 ovarian) | growth (IGROV1 ovarian) | growth (OVCAR-3 ovarian) | growth (HS 578T breast) | growth (NCI/ADR-RES ovarian) | growth (T-47D breast) | growth (BT-549 breast) | growth (MDA-MB-435 melanoma) | growth (SW-620 colon) | growth (MCF7 breast) | growth (HCT-116 colon) | growth (HCC-2998 colon) | growth (KM12 colon)
CC[C@@]1(O)C[C@H](OC2CC(N(C)C)C(O)C(C)O2)c2c(O)c3c(c(O)c2[C@H]1OC1CC(N(C)C)C(O)C(C)O1)C(=O)c1cccc(O)c1C3=O (some centres undefined) | -21% (active) | -57.2% (active) | 24.2% (inactive) | -71% (active) | 1.09% (active) | -38.5% (active) | -12.7% (active) | 1.62% (active) | -61.3% (active) | -86% (active) | -0.489% (active) | -8.26% (active) | -3.79% (active) | -83.6% (active) | -50.3% (active)
Cc1ccc(C(=O)OC(C(=O)O)C(OC(=O)c2ccc(C)cc2)C(=O)O)cc1 (centres undefined) (tested in a mixture with another compound) | 67% (inactive) | 58.9% (inactive) | 69.7% (inactive) | 63% (inactive) | 44.5% (inactive) | 40% (inactive) | 56.3% (inactive) |  | 17.5% (inactive) | 51.3% (inactive) | 53.4% (inactive) | 14.3% (inactive) | 22.1% (inactive) | 73% (inactive) | 58.9% (inactive)
COC1=C(C)C(=O)C2=C(C1=O)C(CO)N1C(C#N)C3CC4C(C1C2N1CCOC41)N3C (centres undefined) | 11.1% (inactive) |  | 42.4% (inactive) |  | -18.7% (active) | -55.2% (active) | -21.4% (active) | -16.8% (active) | -64.3% (active) | -64.2% (active) | -28% (active) | -0.551% (active) | -33.7% (active) | -87.3% (active) | -60.8% (active)
CC1=C2C(=O)[C@H]3[C@@H](CC=C4C[C@@H](O)CC[C@@]43C)[C@@H]2CC[C@]12O[C@@H]1C[C@H](C)CN[C@H]1[C@H]2C | 94% (inactive) | 96.3% (inactive) | 101% (inactive) | 26.1% (inactive) | 140% (inactive) | 118% (inactive) | 101% (inactive) | 107% (inactive) |  | 98.2% (inactive) | 99.2% (inactive) | 91.6% (inactive) | 45.5% (inactive) | 141% (inactive) | 112% (inactive)
C[C@H]1CCC/C=C/[C@@H]2C[C@H](O)C[C@H]2[C@H](O)/C=C/C(=O)O1 | 32.1% (inactive) | -30.5% (active) | 35.9% (inactive) | -54.8% (active) | -37.4% (active) | 57.9% (inactive) | 7.27% (active) | -26.1% (active) | 2.5% (active) | 0.489% (active) | -20.4% (active) | -11.9% (active) | -70.8% (active) | -49.5% (active) | -59.8% (active)
CC[n+]1c(-c2ccccc2)c2cc(N)ccc2c2ccc(N)cc21 | 49.4% (inactive) | 11.6% (inactive) | 47.3% (inactive) | 9.12% (active) | -0.305% (active) | 3.75% (active) | 87.6% (inactive) | 11.2% (inactive) | -35.7% (active) | -36% (active) | 17.9% (inactive) |  | 13.8% (inactive) | 6.95% (active) | 7.69% (active)
CCC1(O)CC(OC2CC(N(C)C)C(OC3CC4OC5CC(=O)C(C)OC5OC4C(C)O3)C(C)O2)c2c(cc3c(c2O)C(=O)c2c(O)ccc(O)c2C3=O)C1C(=O)OC (centres undefined) | -16.1% (active) | -53.9% (active) | 16.1% (inactive) | -78.1% (active) | 4.8% (active) | -37% (active) | -20% (active) | -2.73% (active) | -76.3% (active) | -94.1% (active) | -11.4% (active) | 2.21% (active) | -2.93% (active) | -89.9% (active) | -55.3% (active)
Oc1cccc2cccnc12 | 89.4% (inactive) | 60.6% (inactive) and 120% (inactive) and 114% (inactive) | 107% (inactive) and 97.8% (inactive) and 99.9% (inactive) | 120% (inactive) and 118% (inactive) and 104% (inactive) | -6.09% (active) and 105% (inactive) and 104% (inactive) | 116% (inactive) and 101% (inactive) | 83% (inactive) and 108% (inactive) and 114% (inactive) | 29% (inactive) and 95.8% (inactive) and 97.9% (inactive) | 106% (inactive) and 113% (inactive) and 101% (inactive) | 101% (inactive) and 110% (inactive) and 119% (inactive) | 48.2% (inactive) and 100% (inactive) and 103% (inactive) | 1.86% (active) and 103% (inactive) and 104% (inactive) | 47.6% (inactive) and 108% (inactive) and 113% (inactive) | 100% (inactive) and 103% (inactive) and 123% (inactive) | 102% (inactive) and 106% (inactive) and 103% (inactive)
COC1CC(CC2CCC(C)C(C(C)C(=O)O)O2)OC2(OC(C)(C3CCC(C)(C4OC(C5OC(O)(CO)C(C)CC5C)CC4C)O3)CC2C)C1C (centres undefined) | 14% (inactive) |  | 44% (inactive) |  | 9.34% (active) | 14.3% (inactive) | 36.7% (inactive) | 15.9% (inactive) | -52.6% (active) | -91.7% (active) | 6.56% (active) | 8.04% (active) | 3.98% (active) | -10% (active) | -33.4% (active)
CCCCCCCCCCCC1CCCC(C)N1 (centres undefined) | 88.8% (inactive) | 85.5% (inactive) | 121% (inactive) | -40.3% (active) | 90.9% (inactive) | 64.5% (inactive) | 82.7% (inactive) | 102% (inactive) |  | 71.8% (inactive) | 49.4% (inactive) | 44.1% (inactive) | 65% (inactive) | -72.4% (active) | 44% (inactive)
CN1CCN(c2ccc([N+](=O)[O-])c3no[n+]([O-])c23)CC1 | -15.2% (active) | -91.8% (active) | -97.9% (active) | -71.5% (active) | -88.8% (active) | -12% (active) | -33.1% (active) | -56.5% (active) | -64.6% (active) | -82.2% (active) | -70.9% (active) | -49.3% (active) | -66.5% (active) |  | -82.8% (active)
NCCc1ccc(OCc2ccccc2)c(OCc2ccccc2)c1 | 105% (inactive) | 86.3% (inactive) | 91.2% (inactive) | 75.2% (inactive) | 88.3% (inactive) | 126% (inactive) | 87.9% (inactive) | 69.2% (inactive) | 89.4% (inactive) | 88.1% (inactive) | 83.7% (inactive) | 69.9% (inactive) | 61.8% (inactive) | 34.6% (inactive) | 80.7% (inactive)
CO[C@H](/C(C)=C/C=C/C(C)=C/c1coc(C)n1)[C@H](C)[C@H]1C[C@@H](O)[C@@]2(C)O[C@H]2/C=C/[C@@H](C)[C@@H]2C[C@@H](CC(=O)O2)C[C@H]2O[C@@H]2C(=O)O1 | 34.2% (inactive) | -6.77% (active) | 32.3% (inactive) | -35.5% (active) | -36.3% (active) | -2.81% (active) | 19% (inactive) | 64% (inactive) | 8.66% (active) | -59.2% (active) | 21.5% (inactive) | 14.7% (inactive) | 4.48% (active) | -25.4% (active) | -17.9% (active)
CC1=C(CO)C2=C(C)C3(CC3)[C@@](C)(O)C(=O)C2=C1 | 14.3% (inactive) |  | 16.3% (inactive) |  | -1.49% (active) | 8.86% (active) | 3.84% (active) | 7.12% (active) | -55.8% (active) | 10.7% (inactive) | 26.3% (inactive) | 8.34% (active) | 2.68% (active) | -76.7% (active) | 12.4% (inactive)
COc1ccccc1/C=C(/C)[N+](=O)[O-] | 104% (inactive) and 91.1% (inactive) | 105% (inactive) and 102% (inactive) | 115% (inactive) and 81.6% (inactive) | 71.5% (inactive) and 95.9% (inactive) | 78.2% (inactive) and 101% (inactive) | 97.2% (inactive) and 118% (inactive) | 95.1% (inactive) and 104% (inactive) | 35.7% (inactive) and 86.6% (inactive) | 83.6% (inactive) and 101% (inactive) | 79.2% (inactive) and 105% (inactive) | 49.8% (inactive) and 106% (inactive) | 7.37% (active) and 105% (inactive) | 44% (inactive) and 98.6% (inactive) | 103% (inactive) and 99% (inactive) | 70% (inactive) and 99.8% (inactive)
